# Values without a mark were called inactive. Some of the results follow. Activity calls are given as the source filed them.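 How the source made its calls, unless noted: active means mean inhibition over 43.08%, the solvent-only control mean plus 3 SD; inactive means the rest.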
# How the values were obtained:
# [1] = target: Nuclear receptor coactivator 3 (Homo sapiens) (UniProt Q9Y6Q9); test: NCOA3 GAL4-fusion reporter inhibition – cell-based, luminescence, quadruplicate, confirmation (AID 588792); conditions: HEK293 GAL4-SRC3 luciferase reporter, at 3.6 µM, active compounds read high;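 further: 0% = DMSO treated cells and 100% = gossypol at 36 µM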
# Chain of Nuclear receptor coactivator 3 (Homo sapiens) (Q9Y6Q9 whole entry, looked up, the tested form may be a part): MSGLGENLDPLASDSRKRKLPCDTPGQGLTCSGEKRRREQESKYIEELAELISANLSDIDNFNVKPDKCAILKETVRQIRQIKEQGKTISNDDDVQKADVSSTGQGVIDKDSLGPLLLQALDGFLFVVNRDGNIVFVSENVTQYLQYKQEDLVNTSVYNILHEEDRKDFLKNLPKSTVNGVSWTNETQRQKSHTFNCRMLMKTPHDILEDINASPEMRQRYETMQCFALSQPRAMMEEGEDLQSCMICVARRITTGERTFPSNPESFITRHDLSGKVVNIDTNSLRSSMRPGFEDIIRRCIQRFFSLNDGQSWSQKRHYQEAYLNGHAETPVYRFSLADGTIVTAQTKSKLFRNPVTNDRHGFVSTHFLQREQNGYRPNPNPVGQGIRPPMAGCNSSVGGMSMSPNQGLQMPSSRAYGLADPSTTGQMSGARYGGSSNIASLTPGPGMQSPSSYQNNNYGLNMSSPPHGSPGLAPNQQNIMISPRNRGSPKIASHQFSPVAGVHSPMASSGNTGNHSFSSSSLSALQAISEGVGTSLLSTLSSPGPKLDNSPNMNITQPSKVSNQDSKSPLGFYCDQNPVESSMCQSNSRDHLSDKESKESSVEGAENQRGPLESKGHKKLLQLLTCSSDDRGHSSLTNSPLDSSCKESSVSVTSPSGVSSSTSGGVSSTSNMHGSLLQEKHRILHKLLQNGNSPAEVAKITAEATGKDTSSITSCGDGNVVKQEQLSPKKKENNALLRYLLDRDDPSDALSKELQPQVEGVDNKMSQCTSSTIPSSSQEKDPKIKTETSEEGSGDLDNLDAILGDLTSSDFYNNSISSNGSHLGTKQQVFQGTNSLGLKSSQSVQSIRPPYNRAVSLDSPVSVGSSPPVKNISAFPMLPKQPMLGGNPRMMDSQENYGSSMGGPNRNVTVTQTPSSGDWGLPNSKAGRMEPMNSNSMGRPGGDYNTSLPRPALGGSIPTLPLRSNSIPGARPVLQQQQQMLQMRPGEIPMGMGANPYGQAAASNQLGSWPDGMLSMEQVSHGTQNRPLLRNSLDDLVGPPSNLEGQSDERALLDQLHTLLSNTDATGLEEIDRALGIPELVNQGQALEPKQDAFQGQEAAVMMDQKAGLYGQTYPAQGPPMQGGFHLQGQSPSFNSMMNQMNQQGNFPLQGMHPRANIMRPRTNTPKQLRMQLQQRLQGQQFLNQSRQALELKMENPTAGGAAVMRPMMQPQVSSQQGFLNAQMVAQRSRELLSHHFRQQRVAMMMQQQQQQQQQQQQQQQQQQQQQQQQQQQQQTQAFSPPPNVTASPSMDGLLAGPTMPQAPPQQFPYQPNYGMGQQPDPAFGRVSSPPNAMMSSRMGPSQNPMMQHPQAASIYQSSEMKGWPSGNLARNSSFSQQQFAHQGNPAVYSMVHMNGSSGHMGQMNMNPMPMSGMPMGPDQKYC
# [2] = test system: transactivating tegument protein VP16 (Human herpesvirus 1), Gal4-VP16 luciferase reporter; test: repression of VP16-driven luciferase reporter – cell-based, luminescence, high throughput, counter-screen for SRC3 inhibitor project (AID 588794; in the data active means inhibition above about 30%); conditions: mammalian cells, at 3.6 µM, active compounds read high
# [3] = target: Nuclear receptor coactivator 1 (Homo sapiens) (UniProt Q15788); test: NCOA1 GAL4-fusion reporter inhibition – cell-based, luminescence, quadruplicate, confirmation (AID 588820;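 active means mean inhibition above 46.68%, the untreated control wells mean plus 3 SD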;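 further: 0% = DMSO wells and 100% = gossypol 36 µM treated wells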); conditions: HEK293 GAL4-SRC1 luciferase reporter, at 3.6 µM, active compounds read high
# Chain of Nuclear receptor coactivator 1 (Homo sapiens) (Q15788 whole entry, looked up, the tested form may be a part): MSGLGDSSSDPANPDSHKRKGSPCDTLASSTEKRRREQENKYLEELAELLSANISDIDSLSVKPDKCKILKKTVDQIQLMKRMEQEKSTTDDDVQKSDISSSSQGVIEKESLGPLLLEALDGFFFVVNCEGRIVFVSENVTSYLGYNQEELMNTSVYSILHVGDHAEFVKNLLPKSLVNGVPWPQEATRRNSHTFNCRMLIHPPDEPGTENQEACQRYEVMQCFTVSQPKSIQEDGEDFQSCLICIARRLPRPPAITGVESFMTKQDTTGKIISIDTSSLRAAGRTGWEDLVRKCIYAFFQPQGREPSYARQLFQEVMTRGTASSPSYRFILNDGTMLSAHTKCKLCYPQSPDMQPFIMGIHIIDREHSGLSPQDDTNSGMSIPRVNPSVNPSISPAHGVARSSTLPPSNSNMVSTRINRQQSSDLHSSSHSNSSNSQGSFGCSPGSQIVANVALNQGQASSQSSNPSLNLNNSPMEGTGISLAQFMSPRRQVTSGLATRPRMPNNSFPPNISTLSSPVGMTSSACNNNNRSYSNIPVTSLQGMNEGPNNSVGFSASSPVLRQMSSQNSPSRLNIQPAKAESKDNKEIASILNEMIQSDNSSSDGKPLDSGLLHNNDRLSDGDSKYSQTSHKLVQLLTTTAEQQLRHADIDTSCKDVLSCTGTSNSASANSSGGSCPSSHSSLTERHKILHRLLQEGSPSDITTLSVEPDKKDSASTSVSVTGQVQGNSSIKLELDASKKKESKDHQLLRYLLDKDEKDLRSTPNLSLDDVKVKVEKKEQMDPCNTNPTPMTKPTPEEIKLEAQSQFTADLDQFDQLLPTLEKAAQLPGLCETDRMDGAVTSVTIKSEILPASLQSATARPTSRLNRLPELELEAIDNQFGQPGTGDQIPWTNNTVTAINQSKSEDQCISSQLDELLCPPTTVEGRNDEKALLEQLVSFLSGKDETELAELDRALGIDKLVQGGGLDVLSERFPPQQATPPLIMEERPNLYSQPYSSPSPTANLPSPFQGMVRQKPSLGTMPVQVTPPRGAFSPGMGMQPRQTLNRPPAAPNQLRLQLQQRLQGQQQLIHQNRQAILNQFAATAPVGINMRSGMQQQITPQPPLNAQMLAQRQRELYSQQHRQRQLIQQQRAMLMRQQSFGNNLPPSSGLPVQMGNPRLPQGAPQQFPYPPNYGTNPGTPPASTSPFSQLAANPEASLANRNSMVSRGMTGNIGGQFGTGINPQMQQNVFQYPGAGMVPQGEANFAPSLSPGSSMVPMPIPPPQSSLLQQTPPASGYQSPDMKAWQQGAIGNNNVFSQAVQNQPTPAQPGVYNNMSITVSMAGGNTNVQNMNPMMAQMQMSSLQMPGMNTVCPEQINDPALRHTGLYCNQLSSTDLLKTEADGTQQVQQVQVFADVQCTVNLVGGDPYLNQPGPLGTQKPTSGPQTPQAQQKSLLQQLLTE
# [4] = repression of VP16-driven luciferase reporter – cell-based, luminescence, high throughput, counter-screen for SRC1 inhibitor project (AID 588824; in the data active means inhibition above about 25%); conditions: cell-based VP16 transactivation luciferase luminescence; at 3.6 µM; active compounds read high
# [5] = target: Photoreceptor-specific nuclear receptor (Homo sapiens) (UniProt Q9Y5X4); test: retest of NR2E3-NCOR disrupting agonists – cell-based, luminescence, CHO-S two-hybrid, confirmation (AID 624378;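 active means average inhibition above a cutoff equal to the mean inhibition of all tested compounds plus one SD, cut at about 70% in these data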;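 further: 0% = DMSO in NR2E3 cells and 100% = DMSO in cells lacking NR2E3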); conditions: CHO-S mammalian two-hybrid NR2E3-NCOR, luciferase luminescence; at 3.98 µM; active compounds read high
# Chain of Photoreceptor-specific nuclear receptor (Homo sapiens) (Q9Y5X4 whole entry, looked up): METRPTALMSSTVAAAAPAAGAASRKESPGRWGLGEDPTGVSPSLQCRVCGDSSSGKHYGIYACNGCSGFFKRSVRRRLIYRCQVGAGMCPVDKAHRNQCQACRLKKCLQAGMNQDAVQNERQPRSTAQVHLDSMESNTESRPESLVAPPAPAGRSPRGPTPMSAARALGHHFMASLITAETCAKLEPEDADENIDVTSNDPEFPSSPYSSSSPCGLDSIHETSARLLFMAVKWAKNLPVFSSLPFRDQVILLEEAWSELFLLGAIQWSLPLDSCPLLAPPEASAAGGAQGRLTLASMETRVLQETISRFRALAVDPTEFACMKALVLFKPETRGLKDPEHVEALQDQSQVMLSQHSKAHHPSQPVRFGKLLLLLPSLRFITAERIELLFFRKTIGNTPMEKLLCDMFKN
# [6] = nonselective effects on VP16 transactivation – cell-based, luminescence, CHO-S, high throughput, counter-screen for NR2E3 agonist project, confirmation (AID 624379;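 active means mean inhibition above a cutoff equal to the average over all tested compounds plus one standard deviation, cut at about 70% in these data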;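 further: 0% = DMSO with VP16-transfected cells and 100% = DMSO with cells lacking VP16; higher means less reporter light so more repression of VP16 activity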); conditions: CHO-S GAL4-VP16 luciferase reporter, at 3.98 µM, active compounds read high
# [7] = StAR promoter reporter inhibitors, counter-screen for LRH-1 inverse agonist project, cell-based, luminescence, high throughput (AID 651611; in the data active means inhibition above about 28%); conditions: StAR promoter luciferase reporter counterscreen, at 3.6 µM, active compounds read high
# [8] = target: Nuclear receptor subfamily 5 group A member 2 (Homo sapiens) (UniProt O00482); test: NR5A2 activity suppression in reporter cells – cell-based, luminescence, confirmation (AID 651613; in the data active means inhibition above about 42%;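 further: HEK293T cells co-transfected with LRH-1 and StAR promoter luciferase reporter; 0% = vehicle wells and 100% = parental cells lacking receptor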); conditions: cell-based LRH-1 luciferase reporter, inverse agonism; at 3.6 µM; active compounds read high
# Chain of Nuclear receptor subfamily 5 group A member 2 (Homo sapiens) (O00482 whole entry, looked up): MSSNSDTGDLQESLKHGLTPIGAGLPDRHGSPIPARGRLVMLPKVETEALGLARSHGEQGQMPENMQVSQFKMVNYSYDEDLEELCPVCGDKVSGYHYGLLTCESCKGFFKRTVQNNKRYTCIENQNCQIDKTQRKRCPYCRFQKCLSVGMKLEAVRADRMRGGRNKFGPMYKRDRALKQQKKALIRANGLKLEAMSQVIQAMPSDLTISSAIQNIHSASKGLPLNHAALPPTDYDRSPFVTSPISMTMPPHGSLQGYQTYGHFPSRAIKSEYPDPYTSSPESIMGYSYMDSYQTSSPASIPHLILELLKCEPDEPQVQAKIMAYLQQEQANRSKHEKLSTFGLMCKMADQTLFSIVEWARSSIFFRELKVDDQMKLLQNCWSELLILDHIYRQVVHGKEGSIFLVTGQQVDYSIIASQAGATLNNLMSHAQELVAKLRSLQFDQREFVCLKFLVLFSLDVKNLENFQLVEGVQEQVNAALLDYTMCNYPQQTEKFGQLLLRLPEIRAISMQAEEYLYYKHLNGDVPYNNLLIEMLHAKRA
# [9] = target: Steroidogenic factor 1 (Homo sapiens) (UniProt Q13285); test: inverse agonism at SF1 nuclear receptor – cell-based, luminescence, high throughput, counter-screen for LRH-1 inverse agonist project (AID 651614; in the data active means inhibition above about 44%;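 further: cells cotransfected with StAR promoter reporter and SF1 expression vector; 0% = vehicle on cells with receptor and 100% = vehicle on cells lacking receptor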); conditions: cell-based SF1 luciferase reporter, at 3.6 µM, active compounds read high
# Chain of Steroidogenic factor 1 (Homo sapiens) (Q13285 whole entry, looked up, the tested form may be a part): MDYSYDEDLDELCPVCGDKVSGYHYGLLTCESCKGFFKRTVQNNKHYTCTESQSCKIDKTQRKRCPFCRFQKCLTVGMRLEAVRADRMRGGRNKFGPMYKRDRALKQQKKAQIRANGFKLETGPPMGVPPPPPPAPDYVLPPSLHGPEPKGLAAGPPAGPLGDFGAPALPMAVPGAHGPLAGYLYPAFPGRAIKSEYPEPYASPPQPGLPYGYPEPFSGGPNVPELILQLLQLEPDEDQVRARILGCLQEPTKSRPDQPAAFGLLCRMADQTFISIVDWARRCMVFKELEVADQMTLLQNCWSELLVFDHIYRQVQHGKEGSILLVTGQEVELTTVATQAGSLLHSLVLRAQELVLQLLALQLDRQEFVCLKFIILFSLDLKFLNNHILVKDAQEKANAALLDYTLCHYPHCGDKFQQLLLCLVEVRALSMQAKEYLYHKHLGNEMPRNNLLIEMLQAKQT
# [10] = compounds suppressing VP16-driven luciferase signal – cell-based, luminescence, high throughput, counter-screen for LRH-1 inverse agonist project (AID 651615; in the data active means inhibition above about 33%); conditions: Gal4-VP16 luciferase reporter cells, at 3.6 µM, active compounds read high
# [11] = test system: transactivating tegument protein VP16 (Human herpesvirus 1); test: compounds suppressing VP16-driven luciferase signal – cell-based, luminescence, single concentration, counter-screen for SRC2 inhibitor project (AID 652007; in the data active means inhibition above about 36%); conditions: cell-based VP16 transactivation luciferase reporter, at 8.9 µM, active compounds read high
# [12] = target: Nuclear receptor coactivator 2 (Homo sapiens) (UniProt Q15596); test: inhibition of GAL4-SRC2 driven luciferase expression – cell-based, luminescence, HEK293, triplicate, confirmation (AID 652008;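 active means mean inhibition above 46.5%, the solvent-only control mean plus 3 SD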;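 further: 0% = DMSO-treated cells and 100% = Gossypol at 36 µM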); conditions: HEK293 GAL4-SRC2 luciferase reporter, at 8.9 µM, active compounds read high
# [13] = VP16-driven transactivation reporter suppression – cell-based, luminescence, HEK293, counter-screen for COUP-TFII antagonist project (AID 687007; in the data active means inhibition above about 13%); conditions: HEK293 Gal4-VP16 luciferase reporter, at 8.5 µM, active compounds read high
# [14] = target: COUP transcription factor 2 (Homo sapiens) (UniProt P24468); test: retest of COUP-TFII reporter suppressors – cell-based, luciferase reporter, HEK293, triplicate, confirmation (AID 687008;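 active means mean inhibition over three repeats above a set limit taken from the earlier primary screen, cut at about 38% in these data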;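 further: 100% = cells given the luciferase reporter alone without the COUP-TF2 vector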); conditions: HEK293 NGFI-A luciferase reporter, luminescence; at 8.5 µM; active compounds read high
# Chain of COUP transcription factor 2 (Homo sapiens) (P24468 whole entry, looked up): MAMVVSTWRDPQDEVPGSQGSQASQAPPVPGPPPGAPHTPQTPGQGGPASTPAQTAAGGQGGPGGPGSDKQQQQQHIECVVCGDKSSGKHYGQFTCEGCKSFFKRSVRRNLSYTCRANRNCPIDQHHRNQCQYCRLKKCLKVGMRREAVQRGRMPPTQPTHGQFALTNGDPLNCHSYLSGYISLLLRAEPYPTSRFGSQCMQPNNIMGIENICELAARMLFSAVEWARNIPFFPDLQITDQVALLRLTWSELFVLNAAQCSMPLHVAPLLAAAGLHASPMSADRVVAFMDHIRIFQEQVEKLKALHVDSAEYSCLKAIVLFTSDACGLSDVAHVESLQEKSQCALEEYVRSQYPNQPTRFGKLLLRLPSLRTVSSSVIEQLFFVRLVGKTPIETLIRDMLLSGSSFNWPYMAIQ
smiles,measurement,setting,value
CCC(C)(O)C(=O)OC1C(=O)OC2CC3C(C)=CC(=O)C(O)C3(C)C3C4(O)OCC23C1C(C)C4O (stereo not drawn),inhibition,[1],97.1% (active)
same,inhibition,[2],96.7% (active)
same,inhibition,[3],94.3% (active)
same,inhibition,[4],96.4% (active)
same,inhibition,[5],98.7% (active)
same,inhibition,[6],86.9% (active)
same,inhibition,[7],96.1% (active)
same,inhibition,[8],109% (active)
same,inhibition,[9],97.6% (active)
same,inhibition,[10],96.8% (active)
same,inhibition,[11],80.7% (active)
same,inhibition,[12],74.8% (active)
same,inhibition,[13],31.2% (active)
same,inhibition,[14],90.8% (active)
N#CC(C#N)=NNc1ccc(-n2ccc(C(F)(F)F)n2)cc1,inhibition,[1],49.1% (active)
same,inhibition,[2],52.6% (active)
same,inhibition,[3],40.7%
same,inhibition,[4],56.3% (active)
C[C@H]1CCC[C@@H](O)CCC/C=C/c2cc(O)cc(O)c2C(=O)O1,inhibition,[1],61.8% (active)
same,inhibition,[2],63.4% (active)
same,inhibition,[3],29.2%
same,inhibition,[4],56.1% (active)
CN1CCN(c2ccc([N+](=O)[O-])c3no[n+]([O-])c23)CC1,inhibition,[1],98.6% (active)
same,inhibition,[2],96.4% (active)
same,inhibition,[3],93.7% (active)
same,inhibition,[4],96% (active)
same,inhibition,[7],97% (active)
same,inhibition,[8],111% (active)
same,inhibition,[9],98.9% (active)
same,inhibition,[10],97.9% (active)
CCC1(OC(=O)CN)C(=O)OCc2c1cc1n(c2=O)Cc2cc3ccccc3nc2-1 (stereo not drawn),inhibition,[1],94.9% (active)
same,inhibition,[2],82.8% (active)
same,inhibition,[3],56.9% (active)
same,inhibition,[4],77.3% (active)
same,inhibition,[7],84% (active)
same,inhibition,[8],103% (active)
same,inhibition,[9],90.9% (active)
same,inhibition,[10],82% (active)
O=c1[nH]c2ccccc2n1C1CCN(C(CCc2ccccc2)c2nnnn2Cc2ccccc2)CC1 (stereo not drawn),inhibition,[1],34.6%
same,inhibition,[2],40.3% (active)
same,inhibition,[3],12%
same,inhibition,[4],36.7% (active)
O=c1[nH]c2ccccc2n1C1CCN(C(c2ccccc2)c2nnnn2-c2ccc3c(c2)OCCO3)CC1 (stereo not drawn),inhibition,[1],41.3%
same,inhibition,[2],14.1%
same,inhibition,[3],-15.1%
same,inhibition,[4],16.1%
CC(=O)c1c(C)n(C2CCCCC2)c2ccc(O)cc12,inhibition,[1],81.2% (active)
same,inhibition,[2],58.5% (active)
same,inhibition,[3],68.4% (active)
same,inhibition,[4],60.2% (active)
CC1CC(C)(O)CC(C(O)CC2CC(=O)NC(=O)C2)C1=O (stereo not drawn),inhibition,[1],96.7% (active)
same,inhibition,[2],95.7% (active)
same,inhibition,[3],89.7% (active)
same,inhibition,[4],94.9% (active)
same,inhibition,[7],96.2% (active)
same,inhibition,[8],110% (active)
same,inhibition,[9],98.5% (active)
same,inhibition,[10],98.1% (active)

# Reference: PubChem BioAssay
